# LASV entry inh: qHTS for Inhibitors of binding or entry into cells for Lassa Virus | Potency, µM (titrated, usually from 37.9 µM), inactives show top-dose activity change, negative = inhibition, actives largely listed as inhibitors | 300,000 compounds, 1.2% hits | AID 540256, 2011 | Lassa virus pseudotype entry inhibition, cell reporter; calls by dose curve; tested in HEK293 cells; note: potency is the fitted concentration of half-maximal effect; % is set by controls: 0 for no effect and ±100 for the full control effect; nearly all actives have a fitted effect of over 50% in size
# Shiga toxin inh: A qHTS for Small Molecule Inhibitors of Shiga Toxin; Vero cells, Shiga toxin protein synthesis inhibition reporter; inhibition, % at 38.7 µM; 290,000 compounds, 9.2% hits; in the data active = inhibition mostly above about 28%, no sharp cut-off; inactive = mostly below about 43%; note: 0% is about no effect
# Cycloheximide cs: Cycloheximide Counterscreen for Small Molecule Inhibitors of Shiga Toxin; cell reporter, cycloheximide protein synthesis inhibition counterscreen; max response, %; 300,000 compounds, 12% hits; in the data active = max response mostly above about 13%, no sharp cut-off; inactive = mostly below about 14%; note: read at 38.3 µM for the half of the compounds with a filed dose; 0% is about no effect
# Marburg entry inh: qHTS for inhibitors of binding or entry into cells for Marburg Virus | Marburg virus pseudotyped entry inhibition, cell reporter | Potency, µM (highest dose often 37.8 µM), without a hit: at the top dose activity change, negative = inhibition, usual class: inhibitors | 300,000 compounds, 1.8% hits; calls by dose curve; tested in HEK293 cells; note: potency is the fitted concentration of half-maximal effect; % is set by controls: 0 for no effect and ±100 for the full control effect
# Vaccinia mCherry: qHTS for Stage-Specific Inhibitors of Vaccinia Orthopoxvirus: mCherry Reporter Primary qHTS | Vaccinia virus mCherry reporter infection, fluorescence | Potency, µM (doses to about 36.5 µM), inactives show at the highest dose activity change, negative = inhibition, most hits filed as inhibitors | 310,000 compounds, 0.63% hits; calls by dose curve; tested in A549 cells; note: potency is the fitted concentration of half-maximal effect; % is set by controls: 0 for no effect and ±100 for the full control effect; nearly all actives have a fitted effect of over 35% in size
# Vaccinia Venus: qHTS for Stage-Specific Inhibitors of Vaccinia Orthopoxvirus: Venus Reporter Primary qHTS; Vaccinia virus Venus reporter expression, fluorescence; AID 720580, 2013; Potency, µM (titrated, usually from 36.5 µM), without a hit: at the top dose activity change, negative = inhibition, most hits filed as inhibitors; 330,000 compounds, 0.46% hits; calls by dose curve; tested in A549 cells; note: potency is the fitted concentration of half-maximal effect; % is set by controls: 0 for no effect and ±100 for the full control effect; nearly all actives have a fitted effect of over 30% in size
# Starred values were filed as active, the others as inactive; i = inactive; u = inconclusive; x = no result shown; + = active, no number; [ ] = dose if it differs, or a comment. This is one part of a sample in which hits are shown more often than they occur.
SMILES,LASV entry inh,Shiga toxin inh,Cycloheximide cs,Marburg entry inh,Vaccinia mCherry,Vaccinia Venus
O=C(Nc1cccc(NC(=O)c2cccnc2)c1)c1cccnc1,22.0%,-3.5,-3.6,-1.5%,-1.1%,-0.8%
Cc1cc(Cl)ccc1OCC(=O)Nc1cccc(-c2nc3ccccc3o2)c1,x,x,x,x,-10.6%,u
CCN(CC)CCNc1nc(-n2nc(C)cc2C)nc2sc3c(c12)CC(C)(C)OC3,7.94µM*,31.3,11.8*,u,u,u
CN(c1ccccc1)c1nc(N)c([N+](=O)[O-])c(Nc2ccc(F)cc2)n1,x,-4.6,6.8,x,x,x
COc1cccc(-c2ncc3ccccn23)c1,-11.4%,71.2*,36.3*,u,x,-5.3%
Clc1ccc(OCCn2ccnc2)c2ccccc12,11.0%[14.3 µM],-11.6,-3.1,u,-16.7%,-12.8%
Cc1c(Cl)cccc1NC(=O)CN1CCC(C(O)(c2ccccc2)c2ccccc2)CC1,u,-0.8,1.2,u,x,x
Cc1[nH]c2ccccc2c1/C=N/Nc1ccc([N+](=O)[O-])cc1,20.6%,77.2*,18.6*,-19.2%,u,-21.0%
Fc1ccc(CSc2ncnc3nc[nH]c23)cc1,x,13.1,-0.4,x,i,-5.0%
COc1ccc(C(=O)/C=C/c2ccc(O)cc2)c(O)c1C/C=C(\C)CCC=C(C)C,x,x,x,x,-4.1%,-3.8%
COc1ccc(CC(=O)NCC(=O)N/N=C/c2sccc2C)cc1,26.4%,-0.7,-3.0,-1.9%,i,-14.1%
Cc1cnc(NC(=O)Nc2ccc(OCc3ccccc3)cc2)c(Br)c1,25.1%[46.1 µM],26.4,15.8*,u,-1.0%,-3.6%
CC(=O)Nc1nc(SCCCc2ccccc2)n[nH]1,1.6%,-13.3,-5.1,-0.5%,x,-2.3%
S=C(NCCc1ccccn1)NC1CCCCC1,u,26.7*,42.4*,-3.2%,-8.3%,-6.4%
O=C(Nc1ccc(C(=O)N2CCCCC2)cc1)c1ccccc1Cl,-0.9%,12.9,-2.2,u,-0.2%,-10.5%
Cc1ccc(-c2ccccc2NC(=O)CS(=O)CC(=O)Nc2ccc(C)c(Cl)c2)o1 (stereo not given),u,-9.2,-7.0,u,u,127.4%
Cc1cccc(NC(=S)NNC(=O)c2cccc([N+](=O)[O-])c2)c1,11.7%,50.4*,19.3*,17.6%[46.1 µM],-8.0%[7.34 µM],-2.5%[7.34 µM]
CC1CCCC(C)N1C(=O)COC(=O)c1nn(C)c(=O)c2ccccc12 (stereo not given),x,30.7,10.9,x,x,x
COc1ccc2nc(N3CCCCC3)c(C#N)cc2c1,-17.8%,124.0*,64.1*,-15.4%,-5.8%,-3.9%
COc1ccc(CNCCC(c2ccc(F)cc2)c2ccc(OC)cc2)cc1 (stereo not given),12.6µM*,-17.2,-7.7,11.2µM*,u,u
Cn1c(=O)oc2cc(S(=O)(=O)Nc3ccc4c(c3)OCCO4)ccc21,0.9%,42.4,15.6,5.1%,x,x
CCCOc1ccc(/C(O)=C2/C(=O)C(=O)N(CCCn3ccnc3)C2c2cccnc2)cc1 (stereo not given),0.4%[46.1 µM],-5.0,-3.1,-2.7%[46.1 µM],-28.6%,8.6%
Fc1ccc(-n2nnc(-c3nccs3)n2)cc1,x,53.5*,37.9*,x,i,-4.6%
CCOC(=O)C1=C(c2ccccc2)NC(N)=NC1c1ccc(OCc2ccc(Cl)cc2)c(OC)c1 (stereo not given),x,29.5*,10.8,x,x,x
C=Cc1ccc(Cn2c(C)c(CNCCc3ccccc3C)c(C(=O)O)c2C)cc1,-7.6%[46.1 µM],x,x,u,10.4%,8.7%
SMILES,LASV entry inh,Shiga toxin inh,Cycloheximide cs,Marburg entry inh,Vaccinia mCherry,Vaccinia Venus
CN(CC(=O)Nc1ccccc1Cl)C(=O)c1cccc(S(=O)(=O)N2CCN(c3ccccc3)CC2)c1,u,x,x,u,-10.8%,u
Cc1ccc(NC(=O)C2CCCCC2)c(O)c1,x,40.5,20.9*,x,x,x
CS(=O)(=O)CCNCc1ccc(-c2ccc3ncnc(Nc4ccc(OCc5ccccc5)cc4)c3c2)o1,15.8µM*,x,x,x,x,x
O=C(N/N=C/c1cccc(OC2CSC2)c1)c1ccccc1O,14.3%,85.4,26.3*,u,x,u
CCOC(=O)c1c(C)[nH]c(C(=O)COC(=O)c2ccc(O)cc2O)c1C,x,17.5,18.5*,x,x,x
Cc1cc(C(=O)Nc2ccc(-n3c(C)nc4ccccc4c3=O)cc2)ccc1[N+](=O)[O-],-1.8%[46.1 µM],x,x,x,7.0%,-10.8%
COC(=O)c1ccc(NC(=O)CNS(=O)(=O)c2cccs2)cc1,u,31.7,18.6*,6.4%,-9.1%,-3.1%
O=C(O)c1ccc(Cl)c(NCc2cccnc2)c1,14.0%[46.1 µM],x,-3.1,1.0%[46.1 µM],i,-12.6%
Cc1cccc(N2C(=O)SC(N(C)c3ccccc3)C2=O)c1 (stereo not given),7.0%,11.5,12.0,u,x,-2.1%
CN(C)/C=C(\C#N)C(=O)N/N=C/c1ccc(Cl)cc1,x,14.1,9.5,x,i,1.6%
O=C(O)/C=C/c1coc2ccc(F)cc2c1=O,8.2%,+,23.2*,11.0%,-13.0%,-12.4%
O=C(Oc1ccccc1)c1ccccc1,-38.3%[46.1 µM],x,x,7.5%[46.1 µM],-9.5%,-7.7%
CCN(CC)c1ccc(/C=N/NS(=O)(=O)c2ccc(C)c([N+](=O)[O-])c2)cc1,-3.4%,-2.0,3.0,1.9%,-10.5%,0.6%
COc1cccc(CN(C(=O)c2ccccc2Br)C2CCS(=O)(=O)C2)c1 (stereo not given),x,-6.7,-7.2,x,x,x
Nc1ccc2oc(-c3ccccc3Cl)cc(=O)c2c1O,1.6%,42.5*,50.3*,-5.2%,0.794µM*,0.891µM*
O=C(O)c1ccc(C[n+]2c(-c3ccccc3)csc2Nc2ccccc2)cc1,0.7%,-5.7,-1.5,-17.1%,-7.6%,3.8%
C/C(=N\NC(=O)c1ccn(C)n1)c1ccc(NC(=O)C2CCCC2)cc1,25.7%,79.2*,31.5*,-9.7%,-12.6%,-14.5%
O=C(Nc1ccc(Cl)cc1F)c1ccccc1Br,u,129.9*,63.2*,u,-10.2%,-7.7%
Cc1ccc2oc(=O)c(/C=C(\O)c3ccccc3)nc2c1,x,19.5,1.6,x,x,x
Cc1ccn2cc(C34CC5CC(CC(C5)C3)C4)nc2c1,8.9%,95.0*,35.5*,u,i,-10.6%
Cc1nn(-c2nc3ccccc3s2)c(N)c1-c1ccccc1,-9.5%,90.5*,72.4*,0.1%,-23.0%,-17.6%
CN(C)c1ccc(CN(C(=O)c2ccc(Cl)c([N+](=O)[O-])c2)C2CCS(=O)(=O)C2)cc1 (stereo not given),u,6.6,15.3,11.2µM*,-14.9%,-8.9%
N#Cc1nc(Cc2ccccc2)oc1NCc1ccccc1,-3.8%,+,27.9*,u,-25.0%,-12.9%
COCCCNC(=O)CCc1ccccc1,0.2%,-7.3,-2.8,17.5%[46.1 µM],-14.1%,-0.7%
COCC(=O)Nc1cc(C(=O)Nc2ccccc2)ccc1Cl,x,107.5*,36.3*,x,x,x

# High-throughput results from PubChem.
